PubChem BioAssay (Tox21)
Several values for one entry are separate records, joined by “and”; a condition that tells them apart may be missing. Equal entries are not always repeated. The source holds several records for some structures; these can differ, active in one and inactive in another. Activity calls are given as the source filed them. Unless noted, the call rests on the fitted dose curve; in most records, active means well fitted curve in the direction sought with a large enough effect in the repeat runs; inconclusive means weak or mixed curves; inactive means no such curve, though single readings can be large; an effect the other way counts as inactive or inconclusive.

Columns and labels:
[1] = qHTS assay to identify small molecule antagonists of the thyroid receptor (TR) signaling pathway - cell viability counter screen (AID 743064); further: nearly all actives have a fitted effect of over 50% in size; further: potency means the concentration at half of the fitted maximal effect
Procedure, shortened: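 Plate GH3.TRE-Luc cells; incubate 4 h at 37 °C; add compound, then T3 to 1 nM final; incubate 23.5 h; add CellTiter-Fluor; incubate 30 min at 37 °C, 5% CO2; read fluorescence.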

[2] = qHTS assay to identify small molecule antagonists of the thyroid receptor (TR) signaling pathway (AID 743065); further: nearly all actives have a fitted effect of over 55% in size; further: potency means the concentration at half of the fitted maximal effect
Procedure, shortened: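 GH3.TRE-Luc rat pituitary cells carrying two TR response elements driving luciferase were plated for 4 h, given compound plus 1 nM T3 (final), and incubated 23.5 h at 37 C. ONE-Glo luminescence measured reporter inhibition; CellTiter-Fluor fluorescence tracked cytotoxicity.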

[3] = molecular target: Estrogen receptor (Homo sapiens) (UniProt P03372); test: qHTS assay to identify small molecule agonists of the estrogen receptor alpha (ER-alpha) signaling pathway (AID 743075; calls by dose curve)
Sequence of Estrogen receptor (Homo sapiens) (P03372 whole entry, looked up): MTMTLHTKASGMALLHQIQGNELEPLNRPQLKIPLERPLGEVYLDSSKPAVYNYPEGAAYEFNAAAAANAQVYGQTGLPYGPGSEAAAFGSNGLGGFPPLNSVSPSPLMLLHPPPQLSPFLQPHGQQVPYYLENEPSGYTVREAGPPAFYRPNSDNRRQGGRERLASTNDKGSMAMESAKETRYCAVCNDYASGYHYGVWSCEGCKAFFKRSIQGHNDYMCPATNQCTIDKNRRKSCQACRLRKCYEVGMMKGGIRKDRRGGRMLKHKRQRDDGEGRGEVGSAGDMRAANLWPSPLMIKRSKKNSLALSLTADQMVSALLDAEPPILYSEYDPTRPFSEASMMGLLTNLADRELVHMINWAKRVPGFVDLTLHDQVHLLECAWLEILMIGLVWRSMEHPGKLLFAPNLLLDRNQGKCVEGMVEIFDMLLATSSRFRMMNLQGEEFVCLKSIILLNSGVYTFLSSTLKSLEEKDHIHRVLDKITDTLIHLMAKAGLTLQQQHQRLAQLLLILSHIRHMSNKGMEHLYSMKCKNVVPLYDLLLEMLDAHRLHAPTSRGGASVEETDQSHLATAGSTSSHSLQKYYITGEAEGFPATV

[4] = qHTS assay to identify small molecule antagonists of the estrogen receptor alpha (ER-alpha) signaling pathway using the BG1 cell line - cell viability counter screen (AID 743081);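 further: compound given together with 17beta-estradiol as the ER stimulus; nearly all actives have a fitted effect of over 45% in size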; further: potency means the concentration at half of the fitted maximal effect
[5] = qHTS assay to identify small molecule antagonists of the estrogen receptor alpha (ER-alpha) signaling pathway - cell viability counter screen (AID 743074; calls by dose curve; further: nearly all actives have a fitted effect of over 45% in size; further: potency means the concentration at half of the fitted maximal effect)
Aromatase (Homo sapiens) = Aromatase (Homo sapiens) (UniProt P11511); test: qHTS assay to identify aromatase inhibitors (AID 743083); further: nearly all actives have a fitted effect of over 55% in size; further: potency means the concentration at half of the fitted maximal effect
Sequence of Aromatase (Homo sapiens) (P11511 whole entry, looked up): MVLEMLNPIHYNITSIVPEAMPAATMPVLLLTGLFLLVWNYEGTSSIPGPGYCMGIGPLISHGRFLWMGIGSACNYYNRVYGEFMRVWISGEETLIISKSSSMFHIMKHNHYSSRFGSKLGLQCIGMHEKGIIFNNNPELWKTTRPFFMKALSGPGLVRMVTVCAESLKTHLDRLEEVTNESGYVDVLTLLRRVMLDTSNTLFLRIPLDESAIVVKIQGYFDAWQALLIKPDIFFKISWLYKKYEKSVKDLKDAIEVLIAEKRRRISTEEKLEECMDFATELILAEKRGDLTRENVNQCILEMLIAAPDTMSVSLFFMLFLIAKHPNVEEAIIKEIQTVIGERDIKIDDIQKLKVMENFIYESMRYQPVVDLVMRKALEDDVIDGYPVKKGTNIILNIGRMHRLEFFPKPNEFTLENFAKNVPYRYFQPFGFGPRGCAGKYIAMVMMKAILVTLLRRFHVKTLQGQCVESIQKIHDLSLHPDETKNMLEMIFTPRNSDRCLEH

[6] = test system: thyroid hormone receptor (rat, GH3 cells); test: qHTS assay to identify small molecule agonists of the thyroid receptor (TR) signaling pathway (AID 743066; calls by dose curve)
[7] = molecular target: Estrogen receptor (Homo sapiens) (UniProt P03372); test: qHTS assay to identify small molecule antagonists of the estrogen receptor alpha (ER-alpha) signaling pathway (AID 743069; active means well fitted curve in the direction sought with a large enough effect in the signal ratio in the repeat runs, not every such curve was filed as active; inconclusive means weak or mixed curves, or effect the other way; inactive means no such curve, though single readings can be large or run the other way; the % refers to the signal ratio; further: potency means the concentration at half of the fitted maximal effect)
Procedure, shortened: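 HEK293 cells stably carrying an ER-alpha-UAS-bla beta-lactamase reporter were pre-cultured overnight in 2% charcoal-stripped FBS medium. Test compounds in DMSO were added together with 17beta-estradiol for 18 hr at 37C. Read-out was fluorescence after 2 hr with LiveBLAzer B/G FRET substrate at room temperature.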

[8] = molecular target: Estrogen receptor (Homo sapiens) (UniProt P03372); test: qHTS assay to identify small molecule agonists of the estrogen receptor alpha (ER-alpha) signaling pathway using the BG1 cell line (AID 743079); conditions: BG1Luc4E2 cells, ERE-luciferase agonist, 22 h; activation: at 70.3 µM (top of the series); further: nearly all actives have a fitted effect of over 20% in size; further: potency means the concentration at half of the fitted maximal effect
[9] = qHTS assay to identify small molecule antagonists of the estrogen receptor alpha (ER-alpha) signaling pathway using the BG1 cell line (AID 743080; calls by dose curve;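 further: BG1 cells stimulated with 17beta-estradiol alongside compound; nearly all actives have a fitted effect of over 25% in size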; further: potency means the concentration at half of the fitted maximal effect)
Procedure, shortened: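 BG1-Luc-4E2 cells (endogenous full-length ER-alpha, stable 4×ERE-luciferase) were starved 5 days in phenol-red-free medium with 10% charcoal-stripped FBS, plated 24 h, then given compound plus 17beta-estradiol for 21.5 h at 37 C; ONE-Glo luminescence read after 30 min.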

Measured: Potency

CSc1ccc(Oc2ccc(S(N)(=O)=O)cc2CN(C)C)cc1C
inactive: [3] | [4]
active: [1] 54.5 µM | [2] 27.3 µM

CCCCC1C(=O)N(c2ccccc2)N(c2ccc(O)cc2)C1=O (stereo not drawn)
inactive: [5] | [4] | Aromatase (Homo sapiens)
active: [1] 3.59 µM | [2] 3.2 µM

CNC(=S)NC
inactive: [1] | [6] | [7] | [5] | [3] | [8] | [9] | [4] | Aromatase (Homo sapiens)

CC1=NN(c2ccc(C(=O)O)cc2)C(=O)C1
inactive: [1] | [2] | [5] | [4] | Aromatase (Homo sapiens)

COc1cc2ncnc(Nc3ccc(F)c(Cl)c3)c2cc1OCCCN1CCOCC1
active: [1] 10.6 µM | [2] 10.6 µM | [7] 16.9 µM [inhibitor]
inactive: [5] | [3] | Aromatase (Homo sapiens)

C=CC(C)(C)CC(=O)OC
inactive: [1] | [2] | [5] | [4]

CCN(Cc1cccc(S(=O)(=O)O)c1)c1ccc(C(=C2C=CC(=[N+](CC)Cc3cccc(S(=O)(=O)[O-])c3)C=C2)c2ccccc2)cc1
inactive: [1] | [6] | [7] | [5] | [3] | [8] | [9] | [4] | Aromatase (Homo sapiens)

CNCCCC1c2ccccc2C=Cc2ccccc21
active: [1] 4.52 µM | [2] 11.4 µM
inactive: [7] | [5] | [3] | [8] | [9] | [4] | Aromatase (Homo sapiens)

COc1cc2c(cc1OC)-c1cc(=Nc3c(C)cc(C)cc3C)n(C)c(=O)n1CC2
inactive: [3]
active: [1] 21.1 µM | [2] 18.8 µM | Aromatase (Homo sapiens) 26.6 µM

CCCCCCCCCCOS(=O)(=O)O
inactive: [1] | [6] | [7] | [5] | [3] | [8] | [9] | [4] | Aromatase (Homo sapiens)

C[Si]1(C)O[Si](C)(C)O[Si](C)(C)O1
inactive: [1] | [2] | [6] | [4] | Aromatase (Homo sapiens)

Cc1nccn1-c1ccc(Sc2cccc(C3(C(N)=O)CCOCC3)c2)cc1
inactive: [5] | [4]
active: [1] 27.3 µM | [2] 4.86 µM | [7] 0.275 µM [inconclusive] | [9] 1.93 µM | Aromatase (Homo sapiens) 54.5 µM

COCCOC(=O)C1=C(C)NC(C)=C(C(=O)OC/C=C/c2ccccc2)C1c1cccc([N+](=O)[O-])c1 (stereo not drawn)
active: [1] 13.3 µM | [2] 11.9 µM | [7] 23.9 µM [inconclusive]
inactive: [5] | [3] | [9] | [4]

Cc1cc2nc3ccc(=[N+](C)C)cc-3sc2cc1N
active: [1] 26.6 µM | [2] 21.1 µM | Aromatase (Homo sapiens) 5.31 µM
inactive: [5] | [3] | [4]

NC(=O)N(O)[C@@H]1COc2cc(OCc3ccccc3)ccc21
active: [2] 61.1 µM
inactive: [1] | [7] | [5] | [3] | [4] | Aromatase (Homo sapiens)

Nc1nc(Cl)nc2c1ncn2[C@@H]1O[C@H](CO)[C@@H](O)[C@@H]1F
active: [1] 0.237 µM | [2] 0.133 µM | [9] 3.76 µM
inactive: [6] | [3] | [8] | [4]

Cc1ccc(/C=N/n2c(-c3ccccc3)csc2=S)cc1
active: [2] 23.7 µM
inactive: [1] | [6] | [4]

COc1cc2c(N3CCN(C(=O)Nc4ccc(OC(C)C)cc4)CC3)ncnc2cc1OCCCN1CCCCC1
inactive: [7] | [5] | [8] | [9] | Aromatase (Homo sapiens)
active: [1] 11.9 µM | [2] 13.3 µM

CO[C@@]12[C@H](COC(N)=O)C3=C(C(=O)C(C)=C(N)C3=O)N1C[C@@H]1N[C@@H]12
active: [1] 2.37 µM | [2] 1.33 µM | Aromatase (Homo sapiens) 29.8 µM

COC(=O)Nc1nc2ccc(C(=O)c3cccs3)cc2[nH]1
active: [1] 0.266 µM | [2] 0.237 µM
inactive: [6] | [4] | Aromatase (Homo sapiens)

O=C(CCCCCCCCC#CI)Oc1ccccc1
inactive: [1] | [6] | [4] | Aromatase (Homo sapiens)
active: [2] 13.3 µM

NC(=O)N(O)[C@@H]1C=C[C@H](Oc2cccc(Oc3ccc(F)cc3)c2)C1
inactive: [1] | [7] | [5] | [3] | [4]
active: [2] 68.6 µM | [8] 13.7 µM | [9] 77 µM

CCc1nn(CCCN2CCN(c3cccc(Cl)c3)CC2)c(=O)n1CCOc1ccccc1
inactive: [3]
active: [1] 10.6 µM and 26.6 µM | [2] 11.9 µM and 26.6 µM | [5] 23.9 µM | [9] 7.5 µM and 26.6 µM | Aromatase (Homo sapiens) 29.8 µM and 33.5 µM
29.8 µM (active) and inactive: [4]

CN(C)CCOC1=Cc2ccccc2Sc2ccc(Cl)cc21
active: [1] 10.6 µM | [2] 9.44 µM
inactive: [7] | [3] | [8] | [9] | [4]

C=CC(C)(O)CCCC(C)CCCC(C)CCCC(C)C (stereo not drawn)
inactive: [1] | [2] | [7] | [5] | [3] | [8] | [9] | [4] | Aromatase (Homo sapiens)

O=C(N[C@@H](c1ccccc1)[C@@H]1CCCCN1)c1cccc(C(F)(F)F)c1Cl
active: [1] 24.3 µM | [2] 27.3 µM | Aromatase (Homo sapiens) 38.6 µM
inactive: [5] | [3]

C[Si](NC1CCCCC1)(NC1CCCCC1)NC1CCCCC1
inactive: [1] | [6] | [7] | [5] | [3] | [8] | [9] | [4] | Aromatase (Homo sapiens)

O=C(CCCN1CCN(c2ccc(F)cc2)CC1)NC1c2ccccc2CSc2ccccc21 (stereo not drawn)
active: [1] 10.6 µM | [2] 10.6 µM | [7] 21.3 µM [inconclusive]
inactive: [5] | [3] | [8] | [9]

CCc1cccc(N(C)C(N)=Nc2cccc3ccccc23)c1
inactive: [6] | Aromatase (Homo sapiens)
active: [1] 18.8 µM | [2] 21.1 µM

Cc1oc(C)c(C(=O)Nc2ccccc2)c1C
inactive: [1] | [6] | [3]
active: [2] 24.3 µM | Aromatase (Homo sapiens) 13.7 µM

CCCCOC(=O)CCS
inactive: [1] | [2] | [7] | [5] | [3] | [4]

CCOc1cc(N)c(Cl)cc1C(=O)NCC1CN(Cc2ccc(F)cc2)CCO1 (stereo not drawn)
inactive: [1] | [6] | [7] | [5] | [3] | [8] | [9] | [4] | Aromatase (Homo sapiens)
